Each structure is given as a SMILES string. About 83,000 compounds went through this panel and 20% of them were active in at least one assay; those are over-represented in the sample as a whole.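 Cells were grown in 96-well plates and exposed to the test compound at a single concentration for 48 hours; results are reported as percent growth, with values below 10 considered active.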 A number with no mark means an inactive call. Calls of active or inactive are those of the source.

One test relates to SK-MEL-28 melanoma. The test is described as follows: NCI-60 one-dose screen, 48 h (100 = growth as untreated, 0 = no growth, -100 = all killed). The settings on record: 10 µM unless noted.
Regarding `CCCCCCCCCC[N+](C)(C)C`, the growth is 51.8%.
The same measure, in the same setting: the value for `CCCC(=O)NNc1[nH]c(-c2ccc(OC)cc2)cc1C(=O)OCC` was 120%; that for `O=C1c2cc([N+](=O)[O-])ccc2-c2cc(Cl)c(NC(=O)C(F)(F)F)cc21` was 106%; that for `N=C(c1ccccc1)N(Cc1ccccc1)Cc1ccccc1` was 98.8%.
Still for that read-out and setting: the value for `CCCCCCCCCC[N+](C)(C)N` was 110%.
On the same count and under the same terms, the value for `O=S(=O)(O)c1ccc2c(c1)Sc1cc(S(=O)(=O)O)ccc1O2` was 106%; that for `CCCCCCCCCCC(C[N+](C)(C)C/C=C/c1ccccc1)C(O)c1ccccc1` (stereo not given) was 21.2%.
As to `O=C(CCl)c1ccc2c(c1)CCCC2`, the growth was 105%.
Take `Cc1ccc(C(=O)Nc2ccc(CN3CCN(C)CC3)c(C(F)(F)F)c2)cc1C#Cc1cncc2ncccc12`: the growth was -90.4% (active).
The same measure, in the same setting: the same measure for `CCCCCCCCCC(C)NC(=O)CCl` (stereo not given): 95.3%.
Same read-out and setting: the same measure for `COc1ccc(C(=O)CN2C(=O)NC(c3ccccc3)(c3ccccc3)C2=O)cc1`: 103%; for `N#Cc1ccc(NC2c3ccccc3CC2O)cc1` (stereo not given): 109%.
Take `CCCCCCCCCCCC(=O)OC(C)C(=O)Nc1ccccc1` (stereo not given): the growth was 108%.

In a further test the test system is SK-MEL-2 melanoma. The description is as above. The settings on record: 10 µM unless noted.
`COc1ccccc1Cn1cc2c(c1)-c1oncc1CC2`: the growth was 35.6%.
Regarding `CC1=NN(c2cccc(Cl)c2)C(=O)/C1=C\c1cn(-c2nc(N3CCOCC3)nc(N3CCOCC3)n2)c2ccccc12`, the growth is 110%.
On to `NC(=O)c1c(Nc2ccccc2)nn2cc(-c3nc4ccccc4s3)c(N)nc12`, for which the growth is 100%.
The same measure, in the same setting: the same measure for `O=C(N/N=C/c1coc2ccccc2c1=O)c1cc2oc(-c3ccccc3)cc2[nH]1`: 75.4%.
The same measure, in the same setting: the same measure for `CCCCCCCCCC[N+](C)(C)C`: 56.3%; for `CCCCCCC(=O)C(C)C`: 115%.
Take `CCCC(=O)NNc1[nH]c(-c2ccc(OC)cc2)cc1C(=O)OCC`: the growth was 94.6%.
As to `O=C1c2cc([N+](=O)[O-])ccc2-c2cc(Cl)c(NC(=O)C(F)(F)F)cc21`, the growth was 97.1%.
Consider `N=C(c1ccccc1)N(Cc1ccccc1)Cc1ccccc1`, for which the growth is 85.4%.
On the same count and under the same terms, the value for `CSCc1ncc(-c2ccc(C(F)(F)F)cc2)c(NC2CCCCCC2)n1` was 57.5% [25 µM]; that for `O=C(Nc1cccc(Cn2c(=O)[nH]c3ccc(Oc4ncccn4)cc3c2=O)c1)c1ccc(Cl)cc1` was 59.5%; that for `CC[C@H](Nc1ncnc2nc[nH]c12)c1nc2cccc(NCc3ccc(C(=O)NO)o3)c2c(=O)n1-c1ccccc1` was 102%.
Regarding `CCCCCCCCCC[N+](C)(C)N`, the growth was 105%.
Take `C=C(C)C(C(=O)OCC)(C(=O)OCC)C(C)C`: the growth was 121%.
In the case of `COC1=CC(c2ccc[nH]2)=N/C1=C\c1[nH]c(C)c(C(=O)CCCCC(=O)NC(C)(C)C)c1C`, the growth is 98%.
Consider `COc1ccc(NC(=O)/C=C(C)/C=C/C=C(C)/C=C/C2=C(C)CCCC2(C)C)cc1`, for which the growth was 61.6%.
The same measure, in the same setting: the value for `CCCCCCCCc1ccc(OCCOCC[N+](C)(C)CC)cc1` (tested in a mixture with another compound) was 11.5%; that for `COc1cc2c(cc1OC)C(Cc1cc(OC)c(OC)cc1[N+](=O)[O-])=NCC2` was 92.9%; that for `O=C1CCNC1` was 109%.
On the same count and under the same terms, the same measure for `COc1ccc(-c2nnc(SCC(=O)Nc3ccc(C(=O)/C=C/c4cc(OC)c(OC)c(OC)c4)cc3)n2-c2ccccc2)cc1OC`: -26.1% [100 µM] (active).
With `O=S(=O)(O)c1ccc2c(c1)Sc1cc(S(=O)(=O)O)ccc1O2`, the growth is 107%.
Same read-out and setting: the value for `Cc1ccc(S(=O)(=O)Nc2cccc(Cn3c(=O)[nH]c4ccc(Oc5ncccn5)cc4c3=O)c2)cc1` was 55%; that for `CCCCCCCCCCC(C[N+](C)(C)C/C=C/c1ccccc1)C(O)c1ccccc1` (stereo not given) was -52.7% (active); that for `COc1ccc(/C=C2\CCCC3=C2N=C2SC=NN2C3c2ccc(OC)c(OC)c2)cc1OC` (stereo not given) was 109%.
On the same count and under the same terms, the value for `COc1cc(CCNc2cnc3cc(N)cc(N)c3n2)cc(OC)c1` was 104%; that for `O=C(CCl)c1ccc2c(c1)CCCC2` was 80.3%.
The same measure, in the same setting: the same measure for `Cc1ccc(C(=O)Nc2ccc(CN3CCN(C)CC3)c(C(F)(F)F)c2)cc1C#Cc1cnc(N)c2ccc(F)cc12`: -56.2% (active); for `Cc1ccc(C(=O)Nc2ccc(CN3CCN(C)CC3)c(C(F)(F)F)c2)cc1C#Cc1cncc2ncccc12`: -78.7% (active).
On to `COc1ccc(C(=O)CN2C(=O)NC(c3ccccc3)(c3ccccc3)C2=O)cc1`, for which the growth is 99.6%.
With `CCCCCCCCC(=O)Nc1ccc(O)cc1`, the growth was 93%.
Still for that read-out and setting: the same measure for `COc1ccc(-c2nc(SCC(C)C)nc(Nc3ccccc3)c2C#N)cc1`: 111%; for `N#Cc1ccc(NC2c3ccccc3CC2O)cc1` (stereo not given): 103%.
Still for that read-out and setting: the same measure for `N#CCCCCCCCCCCC#N`: 108%; for `CCOC(=O)c1ccc2n1CCCc1cnc(NC(C)=O)nc1-2`: 102%; for `O=C(/C(Br)=C/c1ccccc1)c1ccccc1`: 15.2%.
Take `COc1ccc2c(N)ncc(C#Cc3cc(C(=O)Nc4ccc(CN5CCN(C)CC5)c(C(F)(F)F)c4)cnc3C)c2c1`: the growth was -15.4% (active).
Same read-out and setting: the same measure for `CCCCCCCCCCCC(=O)OC(C)C(=O)Nc1ccccc1` (stereo not given): 97.6%.
